Source: PubChem BioAssay
BLM helicase inh: Bloom syndrome helicase (human) inhibition | Potency, µM (top dose mostly 56.1 µM), inactives show at the top dose activity change, negative = inhibition, usual class: inhibitors | recombinant BLM DNA unwinding, fluorescence dequenching | actives 0.2% (n = 350,000) | AID 2528 | P54132;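 also: plate controls were vehicle for no effect and no enzyme for full effect; nearly all actives have a fitted effect of over 35% in size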
RGS4 inh: blocks human RGS4-accelerated GTP hydrolysis; Transcreener GDP fluorescence polarization, RGS4-accelerated GTP hydrolysis; Potency, µM (doses to about 114 µM), inactives show at the highest dose activity change, negative = inhibition, usual class: inhibitors; actives 0.039% (n = 390,000); also: nearly all actives have a fitted effect of over 75% in size
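MLSMR compounds (23 nl, pin-transferred) preincubated 10 min at room temperature with a 500nM (2x) first reagent, then RGS4 at 900nM (2x) plus Transcreener GDP mix added; fluorescence polarization (620/688 nm) read before and after 90 min at 30 °C.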
TDP1 block: TDP1 (human) enzyme inhibition; Q9NUW8; recombinant TDP1, AlphaScreen DNA substrate cleavage; Potency, µM (titrated, usually from 130 µM), for the others: at the top dose activity change, negative = inhibition, most hits filed as inhibitors; actives 0.28% (n = 350,000); also: nearly all actives have a fitted effect of over 40% in size
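Recombinant human Tdp1 (E. coli-expressed, 1 nM final) preincubated with compounds 15 min at room temperature, then 5'-biotin/3'-phosphotyrosine-FITC DNA substrate (15 nM final) added for 5 min. AlphaScreen beads (10 ug/ml final) added 10 min; cleavage lowers signal.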
APEX1 inh: blocks human APE1 abasic DNA cleavage; P27695; recombinant APE1, TAMRA/BHQ-2 abasic DNA cleavage fluorescence; Potency, µM (doses to about 65.8 µM), inactives show top-dose activity change, negative = inhibition, actives largely listed as inhibitors; actives 0.35% (n = 350,000); AID 2517;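 also: plate controls were vehicle for no effect and reference inhibitor for full effect; nearly all actives have a fitted effect of over 55% in size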
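Measures dequenching upon AP-site incision of a 5'-TAMRA/3'-BHQ-2 THF-containing duplex, 50 nM; human APE1 0.75 nM after 15 min room-temperature exposure to compound; kinetic three-point read at one-minute spacing.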
GCN5L2 inh: blocks human GCN5L2 histone acetyltransferase. Q92830. GCN5L2 HAT assay, ThioGlo1 CoA-SH fluorescence. Potency, µM (titrated, usually from 58.9 µM), without a hit: at the highest dose activity change, negative = inhibition, most hits filed as inhibitors. actives 0.21% (n = 390,000)
Target sequence (Q92830 whole entry, looked up): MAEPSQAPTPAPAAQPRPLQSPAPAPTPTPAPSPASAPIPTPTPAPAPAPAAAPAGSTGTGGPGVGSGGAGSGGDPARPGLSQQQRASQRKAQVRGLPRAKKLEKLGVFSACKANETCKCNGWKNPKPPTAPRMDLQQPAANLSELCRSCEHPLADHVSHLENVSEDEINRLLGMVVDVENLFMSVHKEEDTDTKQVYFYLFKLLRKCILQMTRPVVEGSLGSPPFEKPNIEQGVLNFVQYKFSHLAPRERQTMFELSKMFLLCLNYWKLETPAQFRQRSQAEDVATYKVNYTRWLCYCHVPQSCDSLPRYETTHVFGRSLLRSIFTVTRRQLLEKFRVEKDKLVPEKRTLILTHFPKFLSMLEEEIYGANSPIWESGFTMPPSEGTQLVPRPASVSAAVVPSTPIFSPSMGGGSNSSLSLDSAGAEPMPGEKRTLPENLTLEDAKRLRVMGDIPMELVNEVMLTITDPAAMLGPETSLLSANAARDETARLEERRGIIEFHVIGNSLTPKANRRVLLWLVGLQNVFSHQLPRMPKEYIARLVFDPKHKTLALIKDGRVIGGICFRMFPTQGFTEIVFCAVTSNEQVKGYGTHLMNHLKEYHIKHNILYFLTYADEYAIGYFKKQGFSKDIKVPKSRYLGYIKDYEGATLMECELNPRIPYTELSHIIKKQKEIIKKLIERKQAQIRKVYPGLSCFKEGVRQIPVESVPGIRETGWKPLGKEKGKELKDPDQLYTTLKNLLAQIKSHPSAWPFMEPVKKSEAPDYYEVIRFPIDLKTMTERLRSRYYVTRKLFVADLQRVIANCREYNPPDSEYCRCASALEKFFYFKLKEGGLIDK
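Enzyme at 20nM final was mixed with library compounds for 15 min at room temperature. Peptide H3(1-25) at 75uM, acetyl-CoA at 70uM and ThioGlo1 at 50uM were then added. Plates were read immediately and after 20 min (Ex340nm/Em540nm).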
RECQ1 inh: RECQ1 (human) helicase inhibition; P46063; RECQ1 DNA unwinding, red fluorescence kinetic read; Potency, µM (highest dose often 57.3 µM), for inactives: at the top dose activity, negative = inhibition, most hits filed as inhibitors; actives 0.54% (n = 240,000); AID 2549;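 also: plate controls were vehicle for no effect and no enzyme for full effect; nearly all actives have a fitted effect of over 30% in size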
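50 nM RECQ1T1 preincubated 15 min with compound in Tris pH 8.0 buffer with MgCl2, DTT, Tween-20 and 2.5 ug/ml poly(dI-dC); started with 200 nM TAMRA/BHQ-2 forked duplex and 2 mM ATP. Unwinding read as fluorescence (525/598 nm), two reads 2 h apart.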
An asterisk follows results filed as active; i = inactive; ? = inconclusive; . = no result shown; ! = not active in a repeat; [ ] = remark or other dose. The list is not random: actives were taken first. Their share in the collection is about 0.87%. Calls follow the shape of the dose curve; as a rule, active = well fitted curve in the direction sought with a large enough effect; inconclusive = small, poorly fitted or top-dose-only effect, or another doubt; inactive = no such curve, though single readings can be large; an effect the other way counts as inactive or inconclusive. Unless noted, % is scaled to controls: 0 for no effect and ±100 for the full control effect; potency is read from the fitted curve at half-maximal effect.

SMILES	BLM helicase inh	RGS4 inh	TDP1 block	APEX1 inh	GCN5L2 inh	RECQ1 inh
COc1ccc2[nH]c(=O)cc(C(=O)O)c2c1	-13%	6%	22µM*	?	-20%	-20%
COc1ccc(-c2[nH]n(-c3ccc([N+](=O)[O-])cc3)c(=O)c2C=NCc2ccncc2)cc1	7.9µM*	?	5%	5%	-8%	-11%
CCCOCc1cc(CN2CCN(c3cccc(Cl)c3)CC2)c(O)c2ncccc12	-7%	2%	13%	.	-13%	.
Cc1ccc(/C(N)=N/OC(=O)Cc2ccccc2)cc1	-5%	-12%	-7%	-2%	-5%	-4%
COc1ccc(Cl)cc1NC(=O)c1cc2c(=O)n3ccccc3nc2s1	?	?	-12%	.	35µM*	.
O=C(O)c1ccc(CSc2nnc(-c3cccc([S+](=O)([O-])N4CCCC4)c3)n2-c2ccccc2)cc1	.	.	.	5%	.	.
CCN(CC(=O)Nc1c(F)cccc1F)C(=O)c1ccc2ccccc2n1	.	-4%	5%	30%	-2%	.
COc1ccc(C2=Nn3c(nnc3-c3ccccc3C(F)(F)F)SC2)cc1O[C@H]1CCOC1	.	.	.	22%	.	.
COc1ccc(C(CC(=O)N2CCCC(C)C2)c2c(OC)cc(OC)c3c(-c4ccccc4)cc(=O)oc23)cc1 (stereo not drawn)	-29%	-27%	.	?	0%	i
C/C(=N\NC(=O)c1ccccc1O)c1ccc(NC(=O)Cc2ccccc2)cc1	-10%	-7%	56µM*	-38%	-23%	.
CC(C)=CCCC1(C)C=Cc2c(O)c3c(c(CC=C(C)C)c2O1)OC12C(=CCCC1C(C)(C)O[C@@]2(C/C=C(\C)C(=O)O)C(=O)O)C3=O (stereo partly drawn)	-3%	.	11%	-8%	35µM*	i
O=C1NC(=O)/C(=C/c2ccc(-c3cccc([N+](=O)[O-])c3)o2)S1	?	-22%	.	13µM*	-14%	.
O=C(COC(=O)c1ccc(Cl)c(S(=O)(=O)N2CCCC2)c1)NCc1ccccc1	.	-1%	35µM*	7.5µM*	-6%	.
NNc1nc(C(F)(F)F)nc2ccccc12	-7%	-10%	8%	?	-7%	-5%
CC1(C)CC(=O)c2c(oc3cc(O)c(O)cc23)C1	-11%	-16%	?	?	-5%	20µM*!
O=C1OC(c2ccc(Br)cc2)=N/C1=C\c1ccco1	-2%	-5%	-5%	18%	-6%	-4%
CC(=O)Nc1ccc2c3c(cccc13)C(=O)N(c1ccccc1)C2=O	-2%	-1%	1%	-3%	22µM*	-5%
CCCCCCCCCCC/C=C\C(C)(C)/C=C\CCCC(=O)O	-3%	?	9%[56.1 µM]	-2%	7.9µM*	1%
CC[C@H]1OC(=O)[C@H](C)[C@@H](O[C@H]2C[C@@](C)(OC)[C@@H](O)[C@H](C)O2)[C@H](C)[C@@H](O[C@@H]2O[C@H](C)C[C@H](N(C)C)[C@H]2O)[C@](C)(O)C[C@@H](C)/C(=N\OCOCCOC)[C@H](C)[C@@H](O)[C@]1(C)O	.	.	.	7%[21 µM]	.	.
O=C(CSc1nc2ccccc2c(=O)n1-c1ccccc1)N1CCC1	1%	-5%	5%	0%	-4%	-17%
Cc1cccc2cc(C(c3nnnn3C(C)(C)C)N(Cc3ccco3)CC3CCCO3)c(=O)[nH]c12 (stereo not drawn)	-14%	-14%	.	28µM*	-9%	-8%
CC12CCC(C[N+](C)(CCC[N+](C)(C)C)C1)C2(C)C (stereo not drawn)	-13%	.	.	.	22µM*	.
O=c1[nH]cc(C#Cc2ccccc2)c2ncncc12	.	12%	1%	.	.	.
O.O.O.O.O.O.O.O=S(=O)([O-])[O-].[Co+2]	8.9µM*	.	2%	?	?	16µM*
CN(Cc1ccco1)c1ccnc(-c2cccnc2)n1	2%	.	.	?	-2%	-8%
SMILES	BLM helicase inh	RGS4 inh	TDP1 block	APEX1 inh	GCN5L2 inh	RECQ1 inh
COC(=O)c1c(OC)cc2c(c1C)Oc1c(Cl)c(O)c(Cl)c(C)c1C(=O)O2	-15%	.	16%[56.1 µM]	0%	?	-11%
CCc1c(C)c2cc(Cl)c(O)c(CN(CC)CC)c2oc1=O	-2%	25%	2%	8%	-29%	i
O=S(=O)(NCc1cccs1)c1cccc2cccnc12	-1%	2%	0%	-2%	4µM*	-1%
Clc1ccccc1OCc1nnc(-c2ccccc2Br)o1	-8%	-17%	-10%	8%	-9%	i
CC[C@@H](C)[C@@H](N)C1=N[C@H](C(=O)N[C@@H](CC(C)C)C(=O)N[C@@H](CCC(=O)O)C(=O)N[C@@H](C(=O)N[C@@H]2CCCCNC(=O)[C@@H](CC(N)=O)NC(=O)[C@@H](CC(=O)O)NC(=O)[C@@H](Cc3cnc[nH]3)NC(=O)[C@@H](Cc3ccccc3)NC(=O)[C@@H]([C@H](C)CC)NC(=O)[C@@H](CCCN)NC2=O)[C@@H](C)CC)CS1	.	.	.	-5%	.	.
COc1ccc(CNC(=O)c2cc3c(=O)n4ccccc4nc3n(Cc3cccnc3)c2=N)cc1	-10%	0%	-2%	16%	-1%	14µM*
Cn1c2c(c3cnc4cc(Cl)ccc4c31)CN(Cc1ccc(Cl)cc1)CC2	.	11%	3%	.	.	.
CCn1c(C)nc2cc(C(=O)NN=Cc3ccc([N+](=O)[O-])cc3)ccc21	.	-25%	45µM*	11%	2%	.
N#Cc1c(N2CCCC2)nc(N)c2c(N)nc(N3CCCC3)cc12	2.8µM*	11%	10%	?	-22%	?
COCCN(C(=O)COC(=O)/C=C/c1ccc(C)o1)c1c(N)n(Cc2ccccc2)c(=O)[nH]c1=O	-2%	?	4%	49%	-4%	.
COc1ccc(C(=O)COC(=O)c2ccc(Cl)nc2)c(OC)c1	.	-18%	50µM*	-31%	-13%	.
Fc1ccc(Nc2nc(NCc3ccco3)nc3nccnc23)cc1	.	-28%	0%	.	.	.
CCCCC/C=C\C\C=C/C=C/C=C/[C@@H](SC[C@H](N)C(=O)NCC(=O)O)[C@@H](O)CCCC(=O)O	.	27µM*	4%	9%	2%	0%
Cc1ccc(NS(=O)(=O)c2cccc(Cl)c2)cc1C	.	.	-4%	.	.	.
CCN1C(=O)c2cccc3c(Cl)ccc(c23)C1=O	3%	1%	-3%	-3%	-7%	i
CN(CC(=O)Nc1cccc(F)c1)C(=O)c1ccc(N2C(=O)c3ccccc3C2=O)cc1	.	-20%	-1%	57%	-1%	.
Cc1ccc(N2NC(=O)/C(=C/c3ccc(-c4ccc(Cl)c(C(=O)O)c4)o3)C2=O)cc1	-3%	10%	8%	1%	-2%	-3%
N#Cc1nc(Nc2cccc([N+](=O)[O-])c2)nc(NC2CCCC2)n1	.	.	4%	.	.	.
C#Cc1ccc2c(c1)C(=O)N(C)Cc1c(C(=O)OCCCOC(=O)c3ncn4c3CN(C)C(=O)c3cc(C#C)ccc3-4)ncn1-2	1%	.	8%	17%	36%	4%
NCC(=O)N[C@@H](CCCN=C(N)N)C(=O)NCC(=O)N[C@@H](CCC(=O)O)C(=O)N[C@@H](CO)C(=O)O	0%	.	11%	-4%	-4%	10%
